From PubChem BioAssay AID2355 (The Scripps Research Institute Molecular Screening Center, 2010)
This is one part of the list. Activity calls are given as the source filed them. Rule as the data show it: active = inhibition above about 16%; inactive = the rest.

The compounds below were run against Serine/threonine-protein phosphatase PP1-alpha catalytic subunit (Homo sapiens) (UniProt P62136) (assay: PP1 phosphatase inhibitors, counter-screen for PP5 inhibitor project, biochemical, fluorescence, triplicate (AID 2355)). Conditions: PP1 enzyme, fluorescent phosphatase substrate; at 6.7 µM; stronger effect = higher value.
Chain of Serine/threonine-protein phosphatase PP1-alpha catalytic subunit (Homo sapiens) (P62136 whole entry, looked up): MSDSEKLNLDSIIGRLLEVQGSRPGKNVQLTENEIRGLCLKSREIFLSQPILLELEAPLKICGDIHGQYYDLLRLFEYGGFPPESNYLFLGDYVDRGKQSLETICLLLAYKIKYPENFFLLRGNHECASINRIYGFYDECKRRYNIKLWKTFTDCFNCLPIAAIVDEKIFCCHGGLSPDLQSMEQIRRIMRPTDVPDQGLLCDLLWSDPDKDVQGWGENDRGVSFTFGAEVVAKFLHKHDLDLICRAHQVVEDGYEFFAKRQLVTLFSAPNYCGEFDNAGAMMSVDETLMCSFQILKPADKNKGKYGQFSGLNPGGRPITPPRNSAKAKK
`CN(C)c1nc(N)nc(CSc2nnnn2-c2cccc3ccccc23)n1` was tested, and the inhibition was -1.14% (inactive). With `CCN1CCN(CCNC(=O)c2ccc(/C=C3/Sc4ccccc4N(Cc4cccc(C)c4)C3=O)cc2)CC1` the inhibition was -16% (inactive). With `O=C(O)c1n[nH]nc1-c1ccccc1` the inhibition was 0.18% (inactive). With `COc1ccc(OC)c(C(=O)c2ccc(C(=O)O)cc2)c1` the inhibition was -5.81% (inactive). For `CN(c1ccccc1)S(=O)(=O)c1ccc(NC(=O)COc2ccccc2)cc1`, the inhibition was 3.34% (inactive). In the case of `O=c1ccc2c(-c3ccccc3S(=O)(=O)O)c3ccc(O)c(O)c3oc-2c1O`, the inhibition is reported as 5.34% (inactive). `CNC(=S)NNC(=O)c1oc2nc(-c3ccccc3)cc(-c3ccco3)c2c1N` was tested, and the inhibition was -1.11% (inactive). In the case of `COCCN1C=C2C(=O)C(C)(OC(=O)C3CCCC3)C(=O)C=C2C=C1c1ccsc1` (centres undefined), the inhibition is reported as 16.6% (active). With `CCOC(=O)Nc1ccc2c(c1)N(C(=O)CN1CCN3CCCC3C1)c1ccccc1CC2` (centres undefined) the inhibition was -7% (inactive). `O=C(C1=C[C@H](c2ccc(C(F)(F)F)cc2)C[C@H](OCc2ccc(CO)cc2)O1)N1CCN(Cc2ccccc2)CC1` was tested, and the inhibition was 3.55% (inactive). `COc1cc(/C=C2/SC(=S)N(Cc3ccccc3)C2=O)cc(OC)c1O` was tested, and the inhibition was 2.23% (inactive). For `N#Cc1c(N2CCCCC2)nc(N)c2c(N)nc(SCC(=O)O)cc12`, the inhibition was 3.99% (inactive). In the case of `C[C@@]12C(=O)N(c3cccc(Br)c3)C(=O)N1[C@H](c1ccc(Cl)cc1)[C@@H]1C(=O)N(C3CCCCC3)C(=O)[C@@H]12`, the inhibition is reported as 6.16% (inactive). `Cc1sc(NC(=O)C2C3CCC(O3)C2C(=O)O)c(C(=O)OC(C)C)c1-c1ccc(Cl)cc1` (centres undefined) was tested, and the inhibition was 9.97% (inactive).
